Laboratory results reported in PubChem BioAssay (NCI).
Compounds without any hit were thinned out: in the full panel of roughly 83,000, 20% have a hit.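 In brief: 96-well plates, 48 h treatment, single concentration, percent growth endpoint.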 A number with no mark means an inactive call. Calls of active or inactive are those of the source. The calls were made as follows: active = growth percent below 10; inactive = the rest.

How the values were obtained:
Assay in all cases: NCI-60 one-dose screen, 48 h (100 = growth as untreated, 0 = no growth, -100 = all killed)
Conditions in all cases: 10 µM unless noted
NCI-H23 lung = test system: NCI-H23 lung
NCI-H226 lung = test system: NCI-H226 lung
NCI-H322M lung = test system: NCI-H322M lung
HOP-62 NSCLC = test system: HOP-62 NSCLC
NCI-H460 lung = test system: NCI-H460 lung
HOP-92 NSCLC = test system: HOP-92 NSCLC
NCI-H522 lung = test system: NCI-H522 lung
A549/ATCC NSCLC = test system: A549/ATCC NSCLC
786-0 renal = test system: 786-0 renal
COLO 205 colon = test system: COLO 205 colon
DU-145 prostate = test system: DU-145 prostate
K-562 leukemia = test system: K-562 leukemia
MALME-3M melanoma = test system: MALME-3M melanoma
MDA-MB-231 breast = test system: MDA-MB-231 breast
RXF 393 renal = test system: RXF 393 renal
SF-268 CNS = test system: SF-268 CNS
SF-295 CNS = test system: SF-295 CNS
SF-539 CNS = test system: SF-539 CNS
UACC-257 melanoma = test system: UACC-257 melanoma
M14 melanoma = test system: M14 melanoma

| Compound | growth (NCI-H23 lung) | growth (NCI-H226 lung) | growth (NCI-H322M lung) | growth (HOP-62 NSCLC) | growth (NCI-H460 lung) | growth (HOP-92 NSCLC) | growth (NCI-H522 lung) | growth (A549/ATCC NSCLC) | growth (786-0 renal) | growth (COLO 205 colon) | growth (DU-145 prostate) | growth (K-562 leukemia) | growth (MALME-3M melanoma) | growth (MDA-MB-231 breast) | growth (RXF 393 renal) | growth (SF-268 CNS) | growth (SF-295 CNS) | growth (SF-539 CNS) | growth (UACC-257 melanoma) | growth (M14 melanoma) |
| --- | --- | --- | --- | --- | --- | --- | --- | --- | --- | --- | --- | --- | --- | --- | --- | --- | --- | --- | --- | --- |
| O=C1CCC(C(=O)NCCNCCNC(=O)C2CCC(=O)N2)N1 (stereo not given) | 106% | 97.7% | 104% | 93.7% | 102% | 80.6% | 72.5% | 88.4% | 101% | 110% | 109% | 101% | 105% | 121% | 101% | 100% | 100% | 102% | 93% | 96.5% |
| Cc1cccc(NC2=C(Cl)C(=O)c3nc(C)ccc3C2=O)c1 | -27.8% (active) | -0.0359% (active) | 13.5% | 42.8% | 5.47% (active) | -68.7% (active) | -24% (active) | 16.7% | 3.53% (active) | 111% | -80.2% (active) | 2.91% (active) | -75.3% (active) | -75.1% (active) | -19.8% (active) | 58.2% | 12.7% | -79% (active) | -80.2% (active) | -45% (active) |
| c1ccc2cc(C[n+]3ccn(CCCCCCCCCCCCn4cc[n+](Cc5ccc6ccccc6c5)c4)c3)ccc2c1 | -80.3% (active) | -42.1% (active) | -18.4% (active) | -58% (active) | -69.9% (active) | -68.2% (active) | -74.2% (active) | -74.2% (active) | 1.28% (active) | -67.5% (active) | -46.5% (active) | -59% (active) | -76.7% (active) | -74% (active) | -52.2% (active) | -79.5% (active) | -40.3% (active) | -78.6% (active) | -67.5% (active) | -44.9% (active) |
| Cc1cccc2c1S/C(=C/c1ccc([N+](=O)[O-])cc1)C2=O | 91.3% | 86.6% | 96.3% | 92.5% | 106% | 105% | 93.1% | 106% | 106% | 114% | 106% | 42.2% | 99.4% | 103% | 140% | 103% | 89.8% | 101% | 108% | 98.2% |
| CCN1C(=O)N(CC)C2Nn3c(s/c(=C4\C(=O)Nc5ccccc54)c3=O)=NC21 (stereo not given) | 48.6% | 79.3% | 71.5% | 68.4% | 23.7% | 69.7% | 15.4% | 55.1% | 32% | 19.5% | 10.2% | 20.2% | 56.5% | 48.3% | -1.37% (active) | 64.9% | 56.6% | 10.9% | 67.4% | 14.9% |
| CCc1ccc(Oc2c(-c3ccc(OCc4ccc(Cl)cc4)cc3O)nn(C)c2C(F)(F)F)cc1 | -14.2% (active) | 6.86% (active) | 13.6% | -35.2% (active) | -20% (active) | -25.3% (active) | -33.5% (active) | 3.73% (active) | -37% (active) | -75.2% (active) | 15% | 2.43% (active) | -27.6% (active) | -55.7% (active) | -43.3% (active) | 12.6% | -11.1% (active) | 2.68% (active) | -18.3% (active) | 1% (active) |
| CN(C)CCCNc1nc2ccccc2c2c(=O)c3cc(F)ccc3sc12 | 70.6% | 91.5% | 71.2% | 65% | -1.74% (active) | 24% | 39.2% | 57% | 59.3% | -34.1% (active) | 26.2% | -27% (active) | 81.6% | -29.6% (active) | 48.4% | 52.5% | 78.2% | 27.3% | 84.9% | -64.1% (active) |
| CCOC(=O)C1=C(N)Oc2c(sc3c(C)cccc23)C1c1ccc(OC)cc1 (stereo not given) | 46.4% | 55.2% | 50.9% | 34.4% | 21.9% | 66.1% | 17.1% | 42.7% | 49.3% | 118% | 50.5% | 10.5% | 43.9% | 46.3% | 29.8% | 51% | 19.4% | 15.4% | 46.8% | 21.7% |
| COc1cc(CNS(=O)(=O)c2ccc(C)cc2)ccc1OCc1cn(-c2ccccc2)nn1 | 83% | 81.5% | 92.8% | 97% | 97.1% | 68.4% | 76.5% | 90.7% | 95.2% | 108% | 103% | 73.4% | 99.7% | 95.4% | 99.9% | 98.2% | 93.5% | 94.6% | 82.3% | 99.2% |
| COc1cccc(-c2nc(-c3ccc(NS(=O)(=O)c4ccccc4)cc3)[nH]c2-c2ccnc(Br)c2)c1 | 25.8% | 37.3% | 32.4% | 26.5% | 16.7% | 24.5% | 20.7% | 29% | 20% | 35.5% | 44.3% | 5.37% (active) | 40.2% | 30.1% | -24.5% (active) | 31.4% | 3.83% (active) | 36.6% | 48.7% | 27.1% |
| Cc1ccc2c(n1)C(=O)C(Cl)=C(Nc1ccccc1C(C)C)C2=O | 49.8% | 59.1% | 62.7% | 90.8% | 82.4% | 106% | 39.3% | 94.7% | 91.2% | 116% | 63.2% | 12% | 42.5% | 30.3% | 83.6% | 86.4% | 101% | 65.9% | 24.9% | 63% |
| Cc1cccc2c3c(sc12)C(c1ccc(Cl)cc1)C(C#N)=C(/N=C/c1ccc(Cl)cc1)O3 (stereo not given) | 27.2% | 18% | 49.9% | 42% | 6.47% (active) | 96.5% | 22.8% | 30.9% | 31.9% | 0.544% (active) | 20.1% | 8.84% (active) | 56.6% | 28.5% | -15.3% (active) | 44.6% | 1.19% (active) | -13.7% (active) | 65.1% | 4.4% (active) |
| COc1cc2cc(Oc3ccc(NC(=O)Nc4ccc(Cl)c(Cl)c4)cc3)c(C)nc2cc1OCCN1CCOCC1 | 58.9% | 57.7% | 105% | 105% | 91.8% | 76.8% | 67.5% | 76.7% | 91.5% | 104% | 99.6% | 39.2% | 92.2% | 97.1% | 84% | 94.3% | 80.1% | 93.6% | 74.3% | 101% |
| O=c1c2cc(F)cc(Cl)c2sc2c(NCCCNCCO)nc3ccccc3c12 | 89.9% | 106% | 89.8% | 90.1% | 10.3% | 65.6% | 92.4% | 83.7% | 81.7% | 73.5% | 77% | 18.7% | 99.8% | 48.8% | 80.3% | 67.1% | 104% | 88.5% | 109% | 62.3% |
| CN(C)CCN1CCN(c2ncccc2C2Nc3ccccc3-n3cccc32)CC1 (stereo not given) | 96.2% | 102% | 102% | 109% | 106% | 84.9% | 104% | 103% | 91.8% | -48.6% (active) | 110% | 89.4% | 106% | 93.6% | 101% | 92.3% | 103% | 101% | 101% | 106% |
| COc1ccc(C(=O)/C=C/c2sc(Cl)nc2Cl)cc1 | 8.44% (active) | 40.7% | 93.1% | 68.3% | 29.5% | 32.8% | 19.1% | 78.1% | 18.5% | 1.55% (active) | 61.9% | 9.56% (active) | 32.1% | 38.7% | 24.6% | 31.9% | 52.3% | -20.5% (active) | 72.8% | 6.12% (active) |
